# Laboratory results taken from paper PMC8384837, “Expanding the binding specificity for RNA recognition by a PUF domain”.
# Key:
# Assay in all cases: yeast three-hybrid, YBZ-1, SC-Leu-His + 0.5 mM 3-AT, 4 days
# Settings in all cases: tags: N-Gal4 AD-HA kept; label: inside an RPR1-promoter hybrid RNA with tandem MS2 sites; ssRNA
# [1] = biological target: PUM1 PUF domain R1-RGC (Homo sapiens, UniProt Q14671 828-1176, S863R;R864G;Q867C)
# Outline: (§1)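 A centromeric plasmid in strain YBZ-1 co-expressed Pumilio-1 PUF domain libraries, randomized at the three base-contacting residues of each repeat, with matching RNA elements; the strain carries a LexA–MS2 coat fusion and a HIS3 reporter. After four days on SC-Leu (input) or SC-Leu-His + 0.5 mM 3-AT (selection), the repeat regions were PCR-amplified and Illumina-sequenced. The interaction score is the log change in variant frequency from input to selection, using log2 and a pseudocount of 1 where absent.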
# [2] = biological target: PUM1 PUF domain R8-RWP (Homo sapiens, UniProt Q14671 828-1176, N1122R;Y1123W;Q1126P)
# Outline: as §1
# [3] = biological target: PUM1 PUF domain R8-PYL (Homo sapiens, UniProt Q14671 828-1176, N1122P;Q1126L)
# Outline: as §1
# [4] = biological target: PUM1 PUF domain R8-RYN (Homo sapiens, UniProt Q14671 828-1176, N1122R;Q1126N)
# Outline: as §1
# [5] = biological target: PUM1 PUF domain R8-LFG (Homo sapiens, UniProt Q14671 828-1176, N1122L;Y1123F;Q1126G)
# Sequence of PUM1 PUF domain R8-LFG (Q14671 828-1176 N1122L/Y1123F/Q1126G): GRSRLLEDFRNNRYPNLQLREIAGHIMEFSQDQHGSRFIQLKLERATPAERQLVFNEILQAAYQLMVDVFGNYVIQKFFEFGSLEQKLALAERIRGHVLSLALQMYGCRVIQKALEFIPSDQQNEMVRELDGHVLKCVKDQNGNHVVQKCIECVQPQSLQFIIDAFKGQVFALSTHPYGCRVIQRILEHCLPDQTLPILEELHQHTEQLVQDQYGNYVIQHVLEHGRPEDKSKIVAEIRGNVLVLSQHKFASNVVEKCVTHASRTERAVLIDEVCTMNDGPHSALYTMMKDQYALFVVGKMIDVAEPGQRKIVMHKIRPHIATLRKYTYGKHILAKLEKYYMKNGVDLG
# Outline: as §1
# [6] = biological target: PUM1 PUF domain R3-IFS (Homo sapiens, UniProt Q14671 828-1176, C935I;R936F;Q939S)
# Outline: as §1
# [7] = biological target: PUM1 PUF domain R3-QRS (Homo sapiens, UniProt Q14671 828-1176, C935Q;Q939S)
# Sequence of PUM1 PUF domain R3-QRS (Q14671 828-1176 C935Q/Q939S): as the sequence (Q14671 828-1176 N1122L/Y1123F/Q1126G) above, with C108Q, Q112S, L295N, F296Y, G299Q counted along it
# Outline: as §1
# [8] = biological target: PUM1 PUF domain R4-GSQ (Homo sapiens, UniProt Q14671 828-1176, N971G;H972S)
# Outline: as §1
# [9] = biological target: PUM1 PUF domain R4-VFP (Homo sapiens, UniProt Q14671 828-1176, N971V;H972F;Q975P)
# Sequence of PUM1 PUF domain R4-VFP (Q14671 828-1176 N971V/H972F/Q975P): as the sequence (Q14671 828-1176 N1122L/Y1123F/Q1126G) above, with N144V, H145F, Q148P, L295N, F296Y, G299Q counted along it
# Outline: as §1
# [10] = biological target: PUM1 PUF domain R4-WFG (Homo sapiens, UniProt Q14671 828-1176, N971W;H972F;Q975G)
# Sequence of PUM1 PUF domain R4-WFG (Q14671 828-1176 N971W/H972F/Q975G): as the sequence (Q14671 828-1176 N1122L/Y1123F/Q1126G) above, with N144W, H145F, Q148G, L295N, F296Y, G299Q counted along it
# Outline: as §1
# [11] = biological target: PUM1 PUF domain R3-ART (Homo sapiens, UniProt Q14671 828-1176, C935A;Q939T)
# Outline: as §1
# [12] = biological target: PUM1 PUF domain R5-EFW (Homo sapiens, UniProt Q14671 828-1176, C1007E;R1008F;Q1011W)
# Outline: as §1
# [13] = biological target: PUM1 PUF domain R5-VYF (Homo sapiens, UniProt Q14671 828-1176, C1007V;R1008Y;Q1011F)
# Sequence of PUM1 PUF domain R5-VYF (Q14671 828-1176 C1007V/R1008Y/Q1011F): as the sequence (Q14671 828-1176 N1122L/Y1123F/Q1126G) above, with C180V, R181Y, Q184F, L295N, F296Y, G299Q counted along it
# Outline: as §1
# [14] = biological target: PUM1 PUF domain R4-GPN (Homo sapiens, UniProt Q14671 828-1176, N971G;H972P;Q975N)
# Sequence of PUM1 PUF domain R4-GPN (Q14671 828-1176 N971G/H972P/Q975N): as the sequence (Q14671 828-1176 N1122L/Y1123F/Q1126G) above, with N144G, H145P, Q148N, L295N, F296Y, G299Q counted along it
# Outline: as §1
# [15] = biological target: PUM1 PUF domain R7-RGW (Homo sapiens, UniProt Q14671 828-1176, S1079R;N1080G;E1083W)
# Outline: as §1
# [16] = biological target: PUM1 PUF domain R5-RAV (Homo sapiens, UniProt Q14671 828-1176, C1007R;R1008A;Q1011V)
# Outline: as §1
# [17] = biological target: PUM1 PUF domain R5-KQC (Homo sapiens, UniProt Q14671 828-1176, C1007K;R1008Q;Q1011C)
# Sequence of PUM1 PUF domain R5-KQC (Q14671 828-1176 C1007K/R1008Q/Q1011C): as the sequence (Q14671 828-1176 N1122L/Y1123F/Q1126G) above, with C180K, R181Q, Q184C, L295N, F296Y, G299Q counted along it
# Outline: as §1
# [18] = biological target: PUM1 PUF domain R3-RAG (Homo sapiens, UniProt Q14671 828-1176, C935R;R936A;Q939G)
# Sequence of PUM1 PUF domain R3-RAG (Q14671 828-1176 C935R/R936A/Q939G): as the sequence (Q14671 828-1176 N1122L/Y1123F/Q1126G) above, with C108R, R109A, Q112G, L295N, F296Y, G299Q counted along it
# Outline: as §1
# [19] = biological target: PUM1 PUF domain R5-NIL (Homo sapiens, UniProt Q14671 828-1176, C1007N;R1008I;Q1011L)
# Outline: as §1
# [20] = biological target: PUM1 PUF domain R2-RRC (Homo sapiens, UniProt Q14671 828-1176, N899R;Y900R;Q903C)
# Sequence of PUM1 PUF domain R2-RRC (Q14671 828-1176 N899R/Y900R/Q903C): as the sequence (Q14671 828-1176 N1122L/Y1123F/Q1126G) above, with N72R, Y73R, Q76C, L295N, F296Y, G299Q counted along it
# Outline: as §1
# Sequence of PUM1 PUF domain R1-RGC (Q14671 828-1176 S863R/R864G/Q867C): as the sequence (Q14671 828-1176 N1122L/Y1123F/Q1126G) above, with S36R, R37G, Q40C, L295N, F296Y, G299Q counted along it
sequence,measurement,setting,value
GGCUAGAACUAGUGGAUCCCCCGGCGCCCGGCGGCUCGAGCCCGGGUAAGUGUAAAUCGUCUGCAUGCCGCCGGGCGCCAUGCCUGCAGGUCGACUCUAGAAAACAUG,binding signal,[1],3.36 log2 enrichment (interaction score)
GGCUAGAACUAGUGGAUCCCCCGGCGCCCGGCGGCUCGAGCCCGGGUAAGCGUAAAUAGUCUGCAUGCCGCCGGGCGCCAUGCCUGCAGGUCGACUCUAGAAAACAUG,binding signal,[2],5 log2 enrichment (interaction score)
same,binding signal,[3],3.48 log2 enrichment (interaction score)
same,binding signal,[4],6.46 log2 enrichment (interaction score)
same,binding signal,[5],2.38 log2 enrichment (interaction score)
GGCUAGAACUAGUGGAUCCCCCGGCGCCCGGCGGCUCGAGCCCGGGUAAGUGUAAGUAGUCUGCAUGCCGCCGGGCGCCAUGCCUGCAGGUCGACUCUAGAAAACAUG,binding signal,[6],5.56 log2 enrichment (interaction score)
same,binding signal,[7],2.75 log2 enrichment (interaction score)
GGCUAGAACUAGUGGAUCCCCCGGCGCCCGGCGGCUCGAGCCCGGGUAAGUGUAAAUUGUCUGCAUGCCGCCGGGCGCCAUGCCUGCAGGUCGACUCUAGAAAACAUG,binding signal,[1],2.07 log2 enrichment (interaction score)
GGCUAGAACUAGUGGAUCCCCCGGCGCCCGGCGGCUCGAGCCCGGGUAAGUGUAUAUAGUCUGCAUGCCGCCGGGCGCCAUGCCUGCAGGUCGACUCUAGAAAACAUG,binding signal,[8],0.64 log2 enrichment (interaction score)
same,binding signal,[9],3.78 log2 enrichment (interaction score)
same,binding signal,[10],2.4 log2 enrichment (interaction score)
GGCUAGAACUAGUGGAUCCCCCGGCGCCCGGCGGCUCGAGCCCGGGUAAGUGUAAAUAGUCUGCAUGCCGCCGGGCGCCAUGCCUGCAGGUCGACUCUAGAAAACAUG,binding signal,[2],3.02 log2 enrichment (interaction score)
same,binding signal,[11],3.43 log2 enrichment (interaction score)
same,binding signal,[12],4.47 log2 enrichment (interaction score)
same,binding signal,[3],2.9 log2 enrichment (interaction score)
same,binding signal,[4],5.13 log2 enrichment (interaction score)
same,binding signal,[5],1.28 log2 enrichment (interaction score)
same,binding signal,[13],2.44 log2 enrichment (interaction score)
same,binding signal,[14],3.62 log2 enrichment (interaction score)
same,binding signal,[10],1.81 log2 enrichment (interaction score)
GGCUAGAACUAGUGGAUCCCCCGGCGCCCGGCGGCUCGAGCCCGGGUAAGUGUAAAUGGUCUGCAUGCCGCCGGGCGCCAUGCCUGCAGGUCGACUCUAGAAAACAUG,binding signal,[1],1.27 log2 enrichment (interaction score)
GGCUAGAACUAGUGGAUCCCCCGGCGCCCGGCGGCUCGAGCCCGGGUAAGUGUACAUAGUCUGCAUGCCGCCGGGCGCCAUGCCUGCAGGUCGACUCUAGAAAACAUG,binding signal,[8],3.24 log2 enrichment (interaction score)
GGCUAGAACUAGUGGAUCCCCCGGCGCCCGGCGGCUCGAGCCCGGGUAAGUUUAAAUAGUCUGCAUGCCGCCGGGCGCCAUGCCUGCAGGUCGACUCUAGAAAACAUG,binding signal,[15],3.68 log2 enrichment (interaction score)
GGCUAGAACUAGUGGAUCCCCCGGCGCCCGGCGGCUCGAGCCCGGGUAAGUGUCAAUAGUCUGCAUGCCGCCGGGCGCCAUGCCUGCAGGUCGACUCUAGAAAACAUG,binding signal,[16],2.94 log2 enrichment (interaction score)
same,binding signal,[17],3.25 log2 enrichment (interaction score)
GGCUAGAACUAGUGGAUCCCCCGGCGCCCGGCGGCUCGAGCCCGGGUAAGUGUGAAUAGUCUGCAUGCCGCCGGGCGCCAUGCCUGCAGGUCGACUCUAGAAAACAUG,binding signal,[12],4.12 log2 enrichment (interaction score)
GGCUAGAACUAGUGGAUCCCCCGGCGCCCGGCGGCUCGAGCCCGGGUAAGUGUAAUUAGUCUGCAUGCCGCCGGGCGCCAUGCCUGCAGGUCGACUCUAGAAAACAUG,binding signal,[11],0.34 log2 enrichment (interaction score)
same,binding signal,[18],3.75 log2 enrichment (interaction score)
same,binding signal,[7],2.68 log2 enrichment (interaction score)
GGCUAGAACUAGUGGAUCCCCCGGCGCCCGGCGGCUCGAGCCCGGGUAAGUGUUAAUAGUCUGCAUGCCGCCGGGCGCCAUGCCUGCAGGUCGACUCUAGAAAACAUG,binding signal,[19],3.18 log2 enrichment (interaction score)
GGCUAGAACUAGUGGAUCCCCCGGCGCCCGGCGGCUCGAGCCCGGGUAAGUGUAAAGAGUCUGCAUGCCGCCGGGCGCCAUGCCUGCAGGUCGACUCUAGAAAACAUG,binding signal,[20],2.42 log2 enrichment (interaction score)
